# CCT chaperon mod – High-Throughput Screening for Modulators of Cytosolic Chaperonin Activity. purified chaperonin ATPase assay, HTRF ADP detection, 30 min. activity change, % (test concentration not listed), hits read low. hit rate 0.3% among 360,000; in the data active means activity change below about -30%
#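 TRiC (40 or 20 nM final, by batch activity) in 30 mM Tris pH 7.4, 100 mM KCl, 5 mM MgCl2, 1 mM DTT was treated with compound at 76 uM single dose, then 10 uM ATP, 30 min at 37 °C. ADP was read by HTRF Transcreener.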
# PLK1 PBD block – qHTS for Inhibitors of PLK1-PDB (polo-like kinase 1 - polo-box domain): Primary Screen; Serine/threonine-protein kinase PLK1 (Homo sapiens), P53350; Plk1 PBD binding of FITC phosphopeptide, fluorescence polarization; Potency, µM, without a hit: max response, negative = inhibition, usual class: inhibitors; hit rate 2.8% among 360,000; AID 720504, 2013; further: potency means the concentration at half of the fitted maximal effect; series mostly up to about 57 µM; nearly all actives have a fitted effect of over 65% in size
# Target sequence (P53350 whole entry, looked up, the tested form may be a part): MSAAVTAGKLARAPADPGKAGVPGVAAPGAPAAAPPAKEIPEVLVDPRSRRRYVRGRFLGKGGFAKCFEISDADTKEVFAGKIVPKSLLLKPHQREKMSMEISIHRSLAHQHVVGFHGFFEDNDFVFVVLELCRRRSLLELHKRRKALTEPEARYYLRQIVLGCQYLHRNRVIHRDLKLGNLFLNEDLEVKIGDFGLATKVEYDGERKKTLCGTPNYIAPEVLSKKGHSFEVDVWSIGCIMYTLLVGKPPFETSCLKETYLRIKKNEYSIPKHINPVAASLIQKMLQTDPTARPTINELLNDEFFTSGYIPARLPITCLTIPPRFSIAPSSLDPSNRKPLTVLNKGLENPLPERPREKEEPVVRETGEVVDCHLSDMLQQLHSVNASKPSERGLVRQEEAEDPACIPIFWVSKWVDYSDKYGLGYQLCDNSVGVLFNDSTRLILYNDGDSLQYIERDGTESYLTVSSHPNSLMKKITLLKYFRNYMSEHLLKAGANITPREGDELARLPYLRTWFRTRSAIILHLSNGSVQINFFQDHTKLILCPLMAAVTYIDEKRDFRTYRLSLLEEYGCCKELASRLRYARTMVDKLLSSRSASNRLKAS
# Mm-Cpn inhibitor – Inhibitors of TCP-1 ring complex (TRiC) of Methanococcus maripaludis (MmCpn): qHTS; Chaperonin Mm-Cpn (Methanococcus maripaludis); hit rate 0.031% among 330,000; purified Mm-Cpn ATPase, ADP Transcreener TR-FRET; Potency, µM (highest dose often 76.9 µM), without a hit: at the highest dose activity, negative = inhibition, hits mostly inhibitors; further: potency means the concentration at half of the fitted maximal effect; nearly all actives have a fitted effect of over 80% in size
#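 ATP (10 uM final) was added to archaeal chaperonin (25 nM final) after 10 min exposure to test compound at 37°C; after 30 min further incubation, ADP was detected by competitive TR-FRET.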
# Sfp inh – qHTS Assay for Inhibitors of Bacillus subtilis Sfp phosphopantetheinyl transferase (PPTase) | hit rate 3.5% among 310,000 | 4'-phosphopantetheinyl transferase ffp (Bacillus subtilis), Q9F4F7 | Biochemical Sfp PPTase activity, qHTS | AID 1490, 2009 | Potency, µM, inactives show largest response in the series, negative = inhibition, actives largely listed as inhibitors;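 further: the enzyme is Sfp with the accession as filed and its product quenches rhodamine fluorescence; potency means the concentration at half of the fitted maximal effect; 0% = enzyme reaction without inhibitor and -100% = no enzyme wells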
#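 Fluorescence-quenching assay with 15 nM Sfp, 5 uM rhodamine-CoA and 12.5 uM BHQ-2-labelled ybbR peptide in pH 7.6 Hepes/MgCl2 buffer. Enzyme was pre-incubated with compound for 15 min at room temperature. Rate was taken from the 30-min fluorescence change (525/598 nm).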
# G9a inh – qHTS Assay for Inhibitors of Histone Lysine Methyltransferase G9a. G9a H3K9 monomethylation, AlphaScreen, 2 h. Histone-lysine N-methyltransferase EHMT2 (Homo sapiens), Q96KQ7. hit rate 8.8% among 350,000. Potency, µM (titrated, usually from 102 µM), inactives show at the highest dose activity, negative = inhibition, hits mostly inhibitors. AID 504332, 2011; further: potency means the concentration at half of the fitted maximal effect; nearly all actives have a fitted effect of over 75% in size
#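 Step 1: enzyme (final 20 nM) with compound, 15 min RT. Step 2: substrate peptide 500 nM and SAM 20 uM, 2 h RT. Step 3: anti-H3K9me1 antibody and AlphaScreen beads, 10 min, then plate read.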
# VDR inh – Inhibitors of the vitamin D receptor (VDR): qHTS; Vitamin D3 receptor (Homo sapiens), P11473; hit rate 0.93% among 400,000; Potency, µM, for inactives: max response, negative = inhibition, usual class: inhibitors; VDR-SRC2-3 peptide fluorescence polarization, 2 h; further: potency means the concentration at half of the fitted maximal effect
#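 Inhibition of the VDR/SRC2-3 peptide interaction is quantified by fluorescence polarization. Compounds (23 nl, pintool) incubate with the reagents for 2 hours at ambient room temperature.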
# * marks the source's active call; other numbers are inactive results; ? = inconclusive; · = no result shown; [ ] = dose if it differs, or a comment. Compounds with a hit are over-represented: about 10% of the library has one in this group of screens. Unless noted, the call rests on the fitted dose curve; in most records, active means well fitted curve in the direction sought with a large enough effect; inconclusive means small, poorly fitted or top-dose-only effect, or another doubt; inactive means no such curve, though single readings can be large; an effect the other way counts as inactive or inconclusive. Unless noted, on the % scale 0 is the no-effect control and ±100 the full control effect.
SMILES,CCT chaperon mod,PLK1 PBD block,Mm-Cpn inhibitor,Sfp inh,G9a inh,VDR inh
CCCOc1ccc(N2C(=O)CC(N(CCc3ccccc3)C(=O)c3ccccc3)C2=O)cc1 (stereo not drawn),-1,-11%,2%,3%,·,4%
COc1ccc(-c2cn3nc(N4CCC(C(=O)NCc5ccccc5F)CC4)sc3n2)cc1,·,·,·,·,-5%[59 µM],-8%
CC1(C2(O)CC(c3ccccc3)ON2)CCCCC1 (stereo not drawn),·,·,4%,-7%,40µM*,·
O=C(NC(=S)N1CCCc2ccccc21)c1ccc(Cl)cc1,-2,27µM*,-3%,22µM*,?,?
Cc1ccc(-n2c(=O)c3c(c4cc(C)ccc4n3C)n(CC(=O)NCc3ccccc3)c2=O)cc1,·,·,·,·,-15%[59 µM],13%
CC(=O)c1c(C)oc2ccc(N(C(=O)Oc3ccccc3)S(=O)(=O)c3ccc(C(C)(C)C)cc3)cc12,·,·,·,·,-40%[59 µM],-6%
O=C(NCC(c1ccccc1)c1ccccc1)c1nn(-c2ccccc2F)nc1CO,·,·,·,·,25%[59 µM],10%
Cc1c(O)ccc2c(CN3CCN(Cc4ccccc4)CC3)cc(=O)oc12,-2,0%,-3%,9%,-13%,15%
COc1ccc(OCC(=O)OCc2cc(=O)n3nc(C4CCCCC4)sc3n2)cc1,·,·,·,·,-2%[59 µM],-3%
CCc1ccc(NC(=O)CCS(=O)(=O)c2ccc3c(c2)oc(=O)n3C)cc1,·,·,·,·,-6%[59 µM],-10%
COc1ccc(C2Nc3ccccc3NC3=C2C(=O)CC(C)(C)C3)cc1O (stereo not drawn),3,3.8µM*,-1%,16%,-16%,?
Cc1cccc(NC(=O)C2CCN(c3nnc(-n4c(C)ccc4C)s3)CC2)c1C,·,·,·,·,6%[59 µM],4%
O=c1[nH]c2ccc(NCc3ccccc3F)cc2[nH]1,·,·,·,·,18µM*,7%
CCN1CCN(c2cc3c(cc2F)c(=O)c(C(=O)O)cn3C2CC2)CC1,3,0%,4%[15.4 µM],15%,32µM*,7%
NS(=O)(=O)c1cccc(NC(=O)COC(=O)Cc2ccc(S(=O)(=O)N3CCCCC3)s2)c1,-2,-5%,-1%,15%,45µM*,-24%
CCc1ccccc1NC(=O)CCCSc1nc2ccccc2s1,1,-7%,-13%,-6%,2%[59 µM],-5%
COc1ccc(S(=O)(=O)N(Cc2cccnc2)Cc2cc3ccccc3[nH]c2=O)cc1,2,27µM*,0%,26%,-7%,-23%
N#CC1=C(N)N2C(=C(C#N)C1c1cccc(Br)c1)Nc1ccccc12 (stereo not drawn),1,-17%,1%,19%,10µM*,10%
Cc1nn(Cc2ccccc2)c2c1C(c1ccncc1)C(C#N)=C(N)O2 (stereo not drawn),0,-29%,-2%,-13%,?,-17%
CCc1ccccc1NC(=O)c1nnn(CC(=O)Nc2cccc(C)c2)c1N,0,-8%,-6%,9%,10%,-1%
COCCNC(=O)CCCn1c(SCC(=O)Nc2cccc(C)c2)nc2c(sc3ccccc32)c1=O,·,·,·,·,1%[59 µM],4%
COc1ccc(Cl)cc1NC(=S)Nc1cccnc1,0,-20%,0%,25µM*,?,22%
O=C(CN1CCN(c2ccc(O)cc2)CC1)Nc1ccc(SC(F)F)cc1,-1,-7%,1%,35µM*,2.2µM*,5%
CCOc1ccc(-n2ccn3c(CC(C)CC(=O)O)nnc3c2=O)cc1 (stereo not drawn),·,·,·,·,12%[59 µM],-5%
COc1cc2c3c(c1)C(C)CC(C)(C)N3C(=O)C2=O (stereo not drawn),-1,-18%,-6%,23%,?,-26%
SMILES,CCT chaperon mod,PLK1 PBD block,Mm-Cpn inhibitor,Sfp inh,G9a inh,VDR inh
CC(=O)OCC1OC(C#CCCc2ccccc2)C=CC1OC(C)=O (stereo not drawn),·,·,·,5%,·,·
CN[C@@H]1[C@H](O[C@H]2[C@@H](O[C@@H]3[C@@H](O)[C@@H](O)[C@@H](N=C(N)N)[C@@H](O)[C@@H]3N=C(N)N)O[C@@H](C)[C@]2(O)CO)O[C@H](CO)[C@@H](O)[C@@H]1O,·,·,·,14%,28%[21.5 µM],0%
O=C1C(=O)N(C2CCN(C(=O)c3cccc(Cl)c3)CC2)CCN1Cc1ccc(F)cc1,·,·,·,·,-5%[59 µM],9%
O=c1/c(=C\c2ccc(O)cc2)sc2nc(-c3ccccc3)c(-c3ccccc3)n12,-1,-3%,1%,-16%,?,-1%
CCOc1cc(/C=C2/C(=O)NN(c3cccc(Cl)c3)C2=O)ccc1O,0,?,-1%,12%,32µM*,?
Nc1nc(O)c(Sc2ccccc2[N+](=O)[O-])c(=O)[nH]1,0,12µM*,-1%,-7%,40µM*,-10%
COc1ccc(OC)c(NC(=O)NCCc2c[nH]c3ccccc23)c1,-2,8%,2%,6%,79µM*,15%
Cc1[nH]n(-c2ccccc2)c(=O)c1Sc1ccc(Cl)cc1,1,0%,0%,15%,?,-1%
Cc1ccc(CNC(=O)CCc2ccc(S(=O)(=O)NC3CCCCC3)cc2)cc1,-1,30µM*,2%,8%,-45%[2.33 µM],-23%
O=C1OC(C2=CCCCC2)=NC12CC2,·,·,·,14%,·,·
Cc1ccc(NC(=O)c2sc3nc4n(c(=O)c3c2C)CCCCC4)c(Br)c1,·,·,·,·,11%[59 µM],7%
COc1ccc(NC(=O)c2[nH]nc3c2CSc2ccccc2-3)c(OC)c1,·,·,·,·,-4%[59 µM],14%
CC(/C=C1\SC(=S)N(CCCC(=O)Nc2ccc(C(=O)O)c(O)c2)C1=O)=C\c1ccccc1,0,27µM*,3%,?,?,?
COc1ccc(/C=N/Nc2nc(=O)[nH]nc2C)cc1[N+](=O)[O-],2,-8%,-16%,?,?,0%
O=C(CSc1nc2c(c(=O)[nH]1)CN(Cc1ccc3c(c1)OCO3)CC2)Nc1ccc(F)c(F)c1,·,·,·,·,-9%[59 µM],5%
CCc1cc(C(=O)Nc2c(C)nn(Cc3ccc(C)cc3)c2C)no1,·,·,·,·,4%[59 µM],-1%
CC[n+]1c(/C=C2\Sc3ccccc3N2C)ccc2cccc(C)c21,-3,2%,-20%,?,25µM*,-13%
CCOC(=O)c1c(NC(=O)c2cc(=O)c3cc(Cl)ccc3o2)sc(C)c1C,·,·,·,·,0%[59 µM],-4%
COc1ccc(-c2nc(CSCC(=O)N3CCN(c4ccc(OC)cc4)CC3)c(C)o2)cc1,·,·,·,·,11µM*,-7%
CC(=O)Nc1ccc(S(=O)(=O)Nc2nc3ccccc3nc2Nc2ccc(O)c(C(=O)O)c2)cc1,0,-20%,-10%,?,79µM*,-9%
COc1cc(N=C2C(=O)N3c4c(cccc42)C(C)=CC3(C)C)cc(OC)c1,0,-9%,1%,6%,8.9µM*,?
